In all, about 310,000 compounds went through this assay and about 1,200 (0.39%) were called active. How the calls were made is not given here. The list is a sample of the results. Potency and affinity values are given separately.
target: Large T antigen (Simian virus 40) (UniProt P03070); test: SV40 large T antigen inhibitors, biochemical (AID 1903); details: SV40 large T antigen ATPase/helicase inhibition assay; at 20 µM; stronger effect = higher value
Sequence (P03070 whole entry, looked up): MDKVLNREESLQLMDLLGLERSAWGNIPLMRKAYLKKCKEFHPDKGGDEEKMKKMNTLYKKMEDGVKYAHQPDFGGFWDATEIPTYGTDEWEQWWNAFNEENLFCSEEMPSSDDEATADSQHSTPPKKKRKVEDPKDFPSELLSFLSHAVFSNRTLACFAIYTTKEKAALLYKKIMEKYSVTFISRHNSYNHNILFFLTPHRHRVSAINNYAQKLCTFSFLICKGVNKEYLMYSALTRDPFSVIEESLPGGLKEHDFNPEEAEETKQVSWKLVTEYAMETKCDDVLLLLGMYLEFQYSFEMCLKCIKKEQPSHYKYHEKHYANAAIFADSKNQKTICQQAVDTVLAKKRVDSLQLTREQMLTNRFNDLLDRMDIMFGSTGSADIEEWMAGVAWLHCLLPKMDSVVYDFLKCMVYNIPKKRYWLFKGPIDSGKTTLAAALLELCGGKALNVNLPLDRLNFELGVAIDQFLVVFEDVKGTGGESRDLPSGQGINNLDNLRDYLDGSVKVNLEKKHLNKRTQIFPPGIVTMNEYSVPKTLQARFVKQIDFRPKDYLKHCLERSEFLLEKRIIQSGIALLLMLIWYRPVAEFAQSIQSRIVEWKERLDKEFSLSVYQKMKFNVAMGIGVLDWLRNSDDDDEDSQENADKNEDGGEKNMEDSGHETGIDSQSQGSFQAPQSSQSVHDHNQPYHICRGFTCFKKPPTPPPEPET

inhibition, inactive:
O=C(CN1CCCCC1)Nc1ccc(N2CCCCCC2)cc1 31.6%
CC(=O)Nc1ccc(N2CCN(C(C)=O)CC2)cc1 27.6%
CCC(=O)Nc1ccc(N2CCCCC2)cc1 34.9%
CC(=O)Nc1ccc(N2CCCC2)cc1 0.723%
CNC(=O)C12CC3CC(CC(Cl)(C3)C1)C2 11.2%
O=C(CC(C(=O)O)c1cccc(Br)c1)c1ccc(Cl)cc1 (configuration not stated) 9.51%
N#Cc1cccc2cnccc12 7.69%
Nc1cccc2cnccc12 3.43%
O=C(CSc1ccc(-c2ccccc2)nn1)c1cccs1 3.38%
Cc1nonc1OCCNCc1c(C(=O)N(C)C)nc2ccc(Cl)cn12 6.84%
O=C1OC(c2ccc(Cl)cc2)=N/C1=C\C=C\c1ccco1 58.1%
S=c1[nH]nc(-c2ccncc2)n1/N=C/C=C/c1ccco1 28.8%
C(/C=C/c1ccco1)=N/N1CCN(c2ccccc2)CC1 7.94%
C(=C\c1ccco1)/C=N/n1cnnc1 21.7%
S=c1[nH]nc(-c2ccc(Cl)cc2)n1/N=C/c1ccco1 35.9%
Cc1ccc(N/N=C/C=C/c2ccco2)cc1 12.9%
Cc1ccccc1-n1nc2c(c1NC(=O)c1ccc3c(c1)OCO3)CS(=O)(=O)C2 5.82%
CC(=O)Nc1ccc(N(C(=O)c2ccccn2)C(C(=O)NC2CCCCC2)c2ccc(F)cc2)cc1 (configuration not stated) 5.17%
Cc1ccc2[nH]c(=O)c(C(c3nnnn3C(C)(C)C)N(Cc3ccco3)CC3CCCO3)cc2c1 (configuration not stated) 9.73%
Cc1occc1C(=O)Nc1sc2c(c1C(N)=O)CCC(C(C)(C)C)C2 (configuration not stated) 16.6%
COc1cc(OC)c(N(C)S(=O)(=O)c2cccc(C(=O)OCc3c(C)noc3C)c2)cc1Cl 5.27%
Cc1ccc(N2C(=O)C3CCC(C)(C2=O)C3(C)C)cc1 (configuration not stated) 1.07%
O=C(Cn1cnc2ccccc2c1=O)Nc1nc2ccccc2s1 4.55%
Cc1nnsc1C(=O)N1CCCC(C(=O)c2ccc(C(F)(F)F)cc2)C1 (configuration not stated) -2.34%
Cc1cccc(OCC(=O)N2CCN(c3nnc(-c4ccccc4)c4ccccc34)CC2)c1 12.7%
CCn1cc(C(=O)NCC(C)C)c(=O)c2cc(F)c(N3CCN(C)CC3)cc21 15.3%
COc1cc(OC)cc(C(=O)NCC2CCCN(C(=O)c3csc(C(C)C)n3)C2)c1 (configuration not stated) 12.6%
Cc1ccc(COc2ccc(S(=O)(=O)N3CCCC3)cc2C(N)=O)cc1 4.61%
O=C(Nc1ccc(F)cc1)Oc1ccc[nH]c1=O 9.86%
COc1ccccc1N1CCN(C(=O)/C=C/c2ccc(C)cc2)CC1 9.93%
CCc1ccc2[nH]c(=O)c(CN(CC3CCCO3)C(=S)NCc3ccco3)cc2c1 (configuration not stated) 10.7%
O=C(CSc1n[nH]c(=O)n1Cc1ccco1)Nc1ccccc1Cl 12.1%
N=c1n(CCO)c2ccccc2n1CCN1CCCCC1 6.21%
COc1ccc(N2C(=O)c3ccccc3NC23CCCCC3)cc1 -1.05%
COc1ccc(N2C(=O)c3ccccc3NC23CCCC3)cc1 5.28%
O=[N+]([O-])c1cccc(S(=O)(=O)c2cccc([N+](=O)[O-])c2)c1 3.63%
O=C(/C(=C(\[O-])c1ccccc1)[n+]1ccc2ccccc2c1)c1ccc([N+](=O)[O-])cc1 15%
CCC(C)N(C(=O)CSc1nnc(-c2ccco2)n1C)C1CCS(=O)(=O)C1 (configuration not stated) 13.2%
CCc1nc2nc(C)c(NS(=O)(=O)c3ccc(C)c(C)c3)c(=O)n2[nH]1 4.17%
O=C(Oc1ccc(-c2nnco2)cc1)C1CCN(C(=O)c2ccc(F)cc2)CC1 5.55%
COC(=O)N/C(C)=C1/NC(=O)c2ccccc2C(c2ccccc2)N1 (configuration not stated) 6.67%
O=C(O)c1ccc2c(=O)n3c(nc2c1)/C(=C/c1ccc(Cl)c(Cl)c1)CC3 24.8%
CC(=O)c1ccc(OC(=O)C(CCS(C)(=O)=O)N2C(=O)c3ccccc3C2=O)cc1 (configuration not stated) 3.15%
COc1ccc(NC(=O)C(CCS(C)(=O)=O)N2C(=O)c3ccccc3C2=O)cc1 (configuration not stated) 11.7%
CCOC(=O)N1CCN(C(=O)CC(C)S(=O)(=O)c2cc3c(cc2C)NC(=O)CO3)CC1 (configuration not stated) 6.54%
Cc1ccc(-n2c(SCC(=O)OC(C)C)nnc2-c2ccncc2)cc1 9.08%
O=C1Nc2ccc(F)cc2C12SCCS2 -3.17%
Cc1cc(=O)c2ccccc2s1 23.3%
O=c1[nH]c2ccc(F)cc2[nH]c1=O 22.1%
O=c1[nH]c2ccccc2c2ccccc12 11.7%
CC(=O)N1CCN(c2cc(N3CCc4ccccc4C3)c(F)cc2[N+](=O)[O-])CC1 29.4%
COc1ccc(C(=O)O)cc1N1C(=O)Nc2ccccc2N1O 13.6%
O=C(NCc1cccs1)C1CC(O)CN1C(=O)Nc1ccccc1 (configuration not stated) 3.53%
Nc1ccc(-c2nc3ccccc3[nH]2)cc1 6.85%
Nc1ccccc1Nc1nc2ccccc2[nH]1 26.5%
COc1ccc(CCNC(=O)c2cn(C)c3ccc(S(=O)(=O)N4CCOCC4)cc3c2=O)cc1OC 5.2%
C=CCNS(=O)(=O)c1ccc(OC)c(C)c1 1.44%
O=C(N/N=C/c1ccc([N+](=O)[O-])s1)C(O)c1ccccc1 (configuration not stated) 4.11%
CN(C(=O)/C=C/c1ccc([N+](=O)[O-])s1)c1ccccc1 -0.18%
O=C(/C=C/c1ccc([N+](=O)[O-])s1)N1CCN(c2ccccc2)CC1 16%
CCCN1C(=O)/C(=C/c2ccc(C)s2)NC1=S 8.4%
O=c1oc(/C=C/c2ccc([N+](=O)[O-])s2)nc2ccccc12 6.31%
CCN1C(=O)/C(=C/c2ccc(C)s2)NC1=S 11.9%
CCCCc1c(C(=O)O)cc(OC)cc1C(=O)O 12.1%
O=C(CSc1nc(O)cc(=O)n1-c1ccc(Cl)c(Cl)c1)Nc1ccc(Cl)cc1Cl 28.9%
Cn1nccc1C(=O)N1CCC(Cc2ccccc2)CC1 11.7%
COC(=O)CC1C(=O)NCCN1C(=O)Nc1ccc(Cl)c(Cl)c1 (configuration not stated) 4.47%
CCC(C)NC(=O)CCc1c(C)nc2c(c(C)nn2-c2ccccc2)c1C (configuration not stated) 6.67%
CC(=O)c1c(C)oc2ccc(N(C(C)=O)S(=O)(=O)c3cccc4cccnc34)cc12 10.6%
FC(F)(F)c1ccc(Cl)c(NC2=NCCCCC2)c1 7.53%
CC(C)OC(=O)C(C(=O)C(F)(F)F)c1cc(NS(=O)(=O)c2ccc3ccccc3c2)c2ccccc2c1O (configuration not stated) 15.1%
CCOc1ccc(/C=N/n2nnnc2N)cc1OCC 5.4%
CCOc1cc(/C=N\n2nnnc2N)ccc1O 33.9%
COc1cc(/C=N/n2nnnc2N)ccc1OC(C)=O 12.9%
COc1ccc(/C=N/n2nnnc2N)cc1OC 11.7%
O=C(NCc1ccccn1)c1ccc(Cl)c(S(=O)(=O)N2CCCCC2)c1 6.41%
COc1ccc(CNC(=O)C2CCN(S(=O)(=O)N3CCCCC3)CC2)cc1 7.96%
NC(=O)c1cc(S(=O)(=O)N2CCN(c3ccc([N+](=O)[O-])cc3)CC2)cs1 14.4%
CCOC(=O)c1cnc2cc(F)c(F)cc2c1N1CCOCC1 0.2%
O=C(COc1c(Cl)cc(Cl)cc1Cl)c1ccc(Cl)cc1 2.07%
CC(=O)Nc1ccc(NS(=O)(=O)c2ccc3c(c2)oc(=O)n3C)cc1 10.1%
Cc1ccc(NS(=O)(=O)c2ccc3c(c2)oc(=O)n3C)cc1 6.64%
Cc1ccc(NC(=O)CN2C(=O)c3ccccc3S2(=O)=O)c(C)c1 10.7%
CN(C)c1ccc(CNCC2CCCO2)cc1 (configuration not stated) 7.34%
COCC(=O)Nc1ccc(N(C)C)cc1 33.7%
CCCNC(=O)C(=O)Nc1ccc(N(C)C)cc1 18.4%
CN(C)c1ccc(C(=O)NCC2CCCO2)cc1 (configuration not stated) 5.69%
CC1CCN(C(=O)Cn2c(=O)n(CCCC(=O)NCc3ccco3)c(=O)c3sccc32)CC1 8.64%
O=C(Nc1ccccc1C(=O)Nc1ccccc1)c1cccs1 5.41%
Cc1c(C(=O)Nc2cc(S(=O)(=O)N3CCOCC3)ccc2N2CCOCC2)oc2ccccc12 0.37%
CCC(CC)C(=O)Nc1nnc(S(=O)(=O)N(CC)c2ccc(OC)cc2)s1 3.96%
Cc1ccc(S(=O)(=O)N2CCOCC2)cc1C(=O)c1nccn1C 8.29%
CC1=C/C(=N\OS(=O)(=O)c2ccccc2)C=CC1=O 26.7%
Cc1ccc(S(=O)(=O)ON=C2CCN(S(=O)(=O)c3ccccc3)CC2)cc1 1.39%
CCc1nnc(NC(=O)CSc2nnc(Cc3cc(=O)[nH]c(=O)[nH]3)n2-c2ccc(OC)cc2)s1 3.92%
NC(=NCCc1c[nH]c2ccccc12)NS(=O)(=O)c1ccc(F)cc1 -1.17%
CCCNCc1cc(OC)c(OCC(=O)NCCc2ccccc2)cc1Br 6.19%

Source: PubChem BioAssay AID1903 (Southern Research Specialized Biocontainment Screening …, 2009)
